Screens as filed in PubChem.
Shown are actives, neighbours in structure and some others; about 7.9% of the full set was active somewhere.
FMDV antiviral: foot and mouth disease virus antiviral activity; FMDV antiviral cell-based qHTS; Potency, µM (highest dose often 57.9 µM), without a hit: at the top dose activity change, negative = inhibition, hits mostly inhibitors; 1.2% of 410,000 active; AID 1159524; calls by dose curve; tested in HEK293T cells; also: read-out not given here; potency is read from the fitted curve at half-maximal effect; nearly all actives have a fitted effect of over 45% in size
HCMV inh: blocks human cytomegalovirus replication; HFF cells, HCMV-luciferase reporter, 72 h; active compounds read low; activity change, negative = inhibition, % at 57.5 µM; 4.5% of 410,000 active; AID 1259415; in the data active = activity change below about -60%; inconclusive = no clear call, values can overlap the other calls; inactive = above about -39%
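Inhibition of viral replication was scored as loss of reporter luminescence in HFFs infected with HCMV-luciferase (MOI 1 PFU/cell) for 72 h; compounds tested at 2 doses, normalized to buffer and Salinomycin controls.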
LASV entry inh: inhibitors of Lassa virus binding or cell entry | Lassa virus pseudotype entry inhibition, cell reporter | Potency, µM (highest dose often 37.9 µM), for the others: at the highest dose activity change, negative = inhibition, actives largely listed as inhibitors | 1.2% of 300,000 active | AID 540256; calls by dose curve; tested in HEK293 cells; also: potency is read from the fitted curve at half-maximal effect; nearly all actives have a fitted effect of over 50% in size
HCV inhibitor: HCV inhibition; Huh7.5.1 HCVcc-Cre infection, luciferase reporter, 44 h; Potency, µM (series often up to 41.8 µM), without a hit: at the highest dose activity change, negative = inhibition, actives largely listed as inhibitors; 3.4% of 340,000 active; AID 651820; active = well fitted inhibition curve with a large enough effect; inconclusive = small, poorly fitted or top-dose-only effect, or another doubt; inactive = no such curve, though single readings can be large or run the other way; also: potency is read from the fitted curve at half-maximal effect
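A cell-based infection assay in which seeded cells (1,000 per well) receive test compound after 4 h, are inoculated with HCVcc-Cre at approximately 0.5 moi, and are incubated 44 h before luminescence detection.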
MARV entry inh: inhibitors of Marburg virus binding or cell entry; Marburg virus pseudotyped entry inhibition, cell reporter; Potency, µM (highest dose often 37.8 µM), inactives show top-dose activity change, negative = inhibition, usual class: inhibitors; 1.8% of 300,000 active; AID 540276; calls by dose curve; tested in HEK293 cells; also: potency is read from the fitted curve at half-maximal effect
* marks the source's active call; other numbers are inactive results; [ ] = another dose, or the depositor's remark. % is scaled to controls: 0 for no effect and ±100 for the full control effect.

Cc1cc(S(=O)(=O)NCCc2csc(-c3cccc(F)c3)n2)ccc1F was read as FMDV antiviral 21.5%, HCMV inh -2.5 and LASV entry inh -9.2%[46.1 µM].
For COc1ccccc1C(=O)NCCC(=O)N1CCN(c2ccccc2Cl)CC1 the results were FMDV antiviral inconclusive, HCMV inh 2.7, LASV entry inh 22.7%, HCV inhibitor 22.4% and MARV entry inh -3.1%.
Screening CCC1=Nc2cc(C(=O)NCCCOC)ccc2Sc2ccccc21 returned FMDV antiviral -2.4%, HCMV inh -75.9*, LASV entry inh inconclusive, HCV inhibitor inconclusive and MARV entry inh inconclusive.
COc1cccc(NC(=O)C(=O)NCC(c2cccnc2)N2CCN(c3ccccc3)CC2)c1 (stereo not given) was read as FMDV antiviral -1.1%, HCMV inh 69.7 and LASV entry inh 11.2µM*.
For CCCC[C@]12Cc3cc(OC)c(OC)cc3[C@H](O1)C1=C(CC3(CCCCC3)OC1=O)O2 the results were MARV entry inh -24.0%[14.2 µM].
For O=C(Nc1nc2ccccc2[nH]1)c1ccccc1 the results were FMDV antiviral -26.0%, HCMV inh 39.2, LASV entry inh inconclusive, HCV inhibitor inconclusive and MARV entry inh inconclusive.
`O=C(c1cnn2c(C(F)(F)F)cc(-c3ccc(F)cc3)nc12)N1CCc2ccccc2C1` gave FMDV antiviral -8.1%, HCMV inh -71.7*, LASV entry inh inconclusive, HCV inhibitor inconclusive and MARV entry inh inconclusive.
Screening O=C(COc1ccccc1Cl)Nc1nnc(S(=O)(=O)N2CCCCCC2)s1 returned FMDV antiviral -16.7%, HCMV inh 1.5, LASV entry inh -6.2%[46.1 µM] and HCV inhibitor 17.2%.
Screening CSc1ccc(/C=C/C(=O)c2c(O)cc(C)oc2=O)cc1 returned FMDV antiviral -29.6%, HCMV inh -80.1*, LASV entry inh -26.5%[46.1 µM], HCV inhibitor 8.9% and MARV entry inh 8.5%[46.1 µM].
COc1ccc(-c2csc(N3CCN(S(=O)(=O)c4ccc5c(c4)NC(=O)CO5)CC3)n2)cc1 was read as FMDV antiviral inconclusive, HCMV inh -87.7* and HCV inhibitor inconclusive.
For Cc1ccc(Sc2ccc(NC(=O)CCN3C(=O)NC4(CCCC4)C3=O)cc2)c(C)c1 the results were FMDV antiviral inconclusive, HCMV inh 0.0 and HCV inhibitor 3.98µM*.
Screening Cc1cc2c(NCc3ccccc3)ncnc2s1 returned FMDV antiviral inconclusive, HCMV inh -76.2*, LASV entry inh 8.5%[46.1 µM], HCV inhibitor 7.94µM* and MARV entry inh inconclusive.
For O=C(COCc1cc(-c2ccc3c(c2)OCO3)on1)NCc1ccc(F)cc1 the results were FMDV antiviral -16.0%, HCMV inh 15.2 and LASV entry inh -1.0%[46.1 µM].
Screening CCOC(=O)c1cnc(Nc2nc3ccccc3o2)nc1C returned FMDV antiviral inconclusive, HCMV inh -33.1, LASV entry inh 1.3µM*, HCV inhibitor -9.1% and MARV entry inh 4.11µM*.
`Cc1noc(/C=C/N(C)C)c1S(=O)(=O)N1CCC(C(=O)O)CC1` gave FMDV antiviral -15.2%, HCMV inh -69.2* and HCV inhibitor 17.4%.
`COc1cc2cc(-c3ccc(O)cc3O)nc(C)c2cc1OC` gave FMDV antiviral -16.7%, HCMV inh -96.8*, LASV entry inh inconclusive, HCV inhibitor 5.62µM* and MARV entry inh inconclusive.
For O=C(Nc1ccc(CN2CCOCC2)cc1)c1ccc(-c2cc(Cl)ccc2Cl)o1 the results were FMDV antiviral 28.2µM*, HCMV inh inconclusive, LASV entry inh -29.7%, HCV inhibitor inconclusive and MARV entry inh inconclusive.
CCC[C@H]1[C@@H](NS(=O)(=O)c2ccc(Br)cc2)CC[C@@]23CCCN2C(=O)CCC[C@@H]13 was read as HCMV inh 29.0.
`CCCCOCCCNC(=O)C[C@@H]1C[C@@]2(C(=O)OC)CC(C)(C)CC=C2N(CCc2ccc(OC)c(OC)c2)C1=O` gave FMDV antiviral -15.1% and HCMV inh 20.7.
`N=c1n(CCN2CCCCC2)c2ccccc2n1CC(O)c1ccco1` (stereo not given) gave FMDV antiviral -6.0%, HCMV inh -66.7*, LASV entry inh inconclusive, HCV inhibitor inconclusive and MARV entry inh inconclusive.
